The results in this text go back to PubChem BioAssay (Tox21).

Records with an inconclusive call do not appear. Where a call stands in place of a potency, no number is given. Activity calls are given as the source filed them. Calls follow the shape of the dose curve; as a rule, active = well fitted cell-killing curve with a large enough effect in the repeat runs; inconclusive = weak or mixed curves, or effect the other way; inactive = flat fitted curve, though single readings scatter.
Potency is read from the fitted curve at half-maximal effect.

The nature of this experiment: qHTS RealTime-Glo MT Cell Viability Assay in HEK293 cells - 8 hour (AID 1224887). Also: nearly all actives have a fitted effect of over 50% in size. The conditions noted are these: RealTime-Glo luminescence; series mostly up to 76.8 µM. The source says:
U.S. Tox21 Program National Center for Advancing Translational Sciences [NCATS] NIH Chemical Genomics Center [NCGC] U.S. Environmental Protection Agency [EPA] National Institutes of Environmental Health Sciences [NIEHS] National Toxicology Program [NTP] U.S. Food and Drug Administration [FDA] Tox21 Assay Overview: Measure of cell viability is critical in the cell-base assay. Analysis of cell viability is necessary for the characterization of cell responses to cytotoxic drugs and environmental stress. A RealTime-Glo MT Cell Viability Assay to monitor cell viability in real time of continues cell culture during 40 hours of compound treatment was used to screen Tox21 10K library compounds in Hek293 cells. The RealTime-Glo MT Cell Viability Assay is a nonlytic, homogeneous, bioluminescent method to measure cell viability in real time using a simple, plate-based method. The assay involves adding NanoLuc luciferase and a cell-permeant prosubstrate to cells in culture. Viable cells reduce the proprietary prosubstrate to generate a substrate for NanoLuc luciferase. This substrate diffuses from cells into the surrounding culture medium, where it is rapidly used by the NanoLuc Enzyme to produce a luminescent signal. The signal correlates with the number of viable cells, making the assay well suited for cytotoxicity studies.
Tox21 Assay Protocol Summary: The mixture of Hek293 cell suspension and reagents were dispensed at 600cells/6 ul/well in 1536-well tissue culture treated black solid bottom plates using a Multidrop dispenser. After the assay plates were incubated at a 37 C/5% CO2 incubator for 5 hours, 23 nL of compounds dissolved in DMSO, positive and negative controls was transferred to the assay plate by a pintool work station. The plates were incubated at 37 C for 40 hours. The luminescence intensity were measured at 0h, 8h, 16h, 24h, 32h and 40h time points using ViewLux plate reader during compound treatment.
Take `COc1ccc(C)cc1`: the Potency entry was “inactive”.
Then `COc1ccc(CCN(C)CCCN2CCc3cc(OC)c(OC)cc3CC2=O)cc1OC`, with “inactive”; and `CCSC(=O)N(CC)CC`, with “inactive”; and `Oc1ccc2c(c1)Cc1ccccc1-2`, with 21.9 µM (active).
For `Cc1ccc(S(=O)(=O)NC(=O)NC2CCCCC2)cc1`, the Potency result was “inactive”.
For the molecule `CCCCCCCCCCCC(=O)OCC(O)CO` (stereo not given), the Potency entry was “inactive”.
Then `C=CCOC(=O)COCCC(C)C`, with “inactive”; and `[Cl][Nd]([Cl])[Cl]`, with “inactive”.
Then `CCc1ccc(C)cc1`, with “inactive”; and `CC(C)(C)C(O)/C=C/c1ccc2c(c1)OCO2` (stereo not given), with “inactive”; and `Nc1c(Cl)cc(Cl)cc1[N+](=O)[O-]`, with “inactive”.
The entry for `CC1CCc2nccnc21` (stereo not given) is “inactive”; for `CCOC(=O)c1ccc(NC(=O)CN2CCCCC2)cc1` it is “inactive”.
As for `Cc1oc(=O)oc1COC(=O)[C@@H]1N2C(=O)[C@@H](NC(=O)[C@H](N)c3ccccc3)[C@H]2SC1(C)C`, the Potency entry was “inactive”.
Regarding `CC(=O)NCCO`, the Potency result was “inactive”.
On to `CC(C)C(=O)OCCOc1ccccc1`, for which the Potency entry is “inactive”.
Then `O=C1CC[C@@H](C(=O)O)N1`, with “inactive”; and `C[C@@H]1[C@H](O)[C@@H](C)/C=C/C=C\C=C\C=C\C=C\C=C\C=C\[C@H](O[C@@H]2O[C@H](C)[C@@H](O)[C@H](N)[C@@H]2O)C[C@@H]2O[C@](O)(C[C@@H](O)C[C@@H](O)[C@H](O)CC[C@@H](O)C[C@@H](O)CC(=O)O[C@H]1C)C[C@H](O)[C@H]2C(=O)O` (stereo in doubt), with “inactive”; and `O=C(O)CCC(=O)OC[C@@H](NC(=O)C(Cl)Cl)[C@H](O)c1ccc([N+](=O)[O-])cc1`, with “inactive”.
Then `CC(C)(O)c1coc(S(=O)(=O)NC(=O)Nc2c3c(cc4c2CCC4)CCC3)c1`, with “inactive”; and `CCCCCCCCCCCCCCCCCC(=O)OCC(CC)CCCC` (stereo not given), with “inactive”.
The entry for `Nc1ccc(NC(=O)c2ccc(N)cc2)cc1` is “inactive”; for `COc1ccc(-c2cc(C(F)F)nn2-c2ccc(S(N)(=O)=O)cc2)cc1F` it is “inactive”.
As to `CCOC(=O)Oc1ccc(CCNC(=O)[C@H](CCSC)NC(C)=O)cc1OC(=O)OCC`, the Potency result is “inactive”.
Then `COC(=O)Nc1nc2ccc(C(=O)C3CC3)cc2[nH]1`, with “inactive”; and `CC(C(=O)O)c1ccc(C(=O)c2cccs2)cc1` (stereo not given), with “inactive”; and `O=C1[C@@H]2[C@H]3CC[C@H](C3)[C@@H]2C(=O)N1CCCCN1CCN(c2ncccn2)CC1`, with “inactive”.
Then `COC(C)(C)OC`, with “inactive”.
The entry for `CC1=CC[C@@]23C[C@@H]1C(C)(C)[C@@H]2CC[C@H]3C` is “inactive”.
Take `NC(=O)c1ccccc1[N+](=O)[O-]`: the Potency result was “inactive”.
Turning to `CCCCCCCC/C=C\CCCCCCCC(=O)OCCO`, the Potency was 57.8 µM (active).
Consider `CC1CCC(C(C)CS)CC1S` (stereo not given), for which the Potency result is “inactive”.
Then `C=CC(=O)O`, with “inactive”; and `CC(C)(C)NCC(O)COc1cccc2c1C[C@H](O)[C@H](O)C2` (stereo not given in full), with “inactive”.
The entry for `COC(=O)c1sccc1S(N)(=O)=O` is “inactive”; for `C1=CCC2CC=CC2C1` (stereo not given) it is “inactive”; for `O=C(Nc1ccc(C(=O)O)c(O)c1)c1ccccc1` it is “inactive”.
The entry for `CCC(CO)(CO)[N+](=O)[O-]` is “inactive”; for `CCCCCCC(O)CCCCCCCCCCC(=O)OC` (stereo not given) it is “inactive”; for `CCCCCCCCCCCSCC(=O)O` it is “inactive”.
